PubChem BioAssay AID1159580 (chemical genetic matrix, 2015)
Several values for one entry are separate records, joined by “and”; a condition that tells them apart may be missing. Equal entries are not always repeated. In all, about 5,500 compounds went through this assay and about 2,000 (36%) were called active. Another 18% or so got no clear call; they are omitted. Rule as the data show it: active = normalized growth mostly below about 0.91 (no sharp cut-off); inconclusive = no clear call, values can overlap the other calls; inactive = mostly above about 0.92. The list shows a part of the results.

Experiment: chemical genetic growth profiling, strain panel (AID 1159580);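 also: tested at 20 µM; growth read once vehicle control cultures reached saturation at 30 °C; 1 = growth at the plate median or of vehicle wells; lower values mean less growth of the strain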
Details: growth OD

Measured: normalized growth

CCCCNC(=O)NS(=O)(=O)c1ccc(C)cc1
inactive: S. cerevisiae deletion strains, locus YJR075W, strain HOC1, stronger effect = lower value 0.963 and 0.994 | S. cerevisiae deletion strains, locus YKL009W, strain mrt4, stronger effect = lower value 0.953 | S. cerevisiae deletion strains, locus YKL068W, stronger effect = lower value 0.98 | S. cerevisiae deletion strains, locus YKL085W, strain MDH1 (second series), stronger effect = lower value 0.973 | S. cerevisiae deletion strains, locus YKL085W, strain MDH1, stronger effect = lower value 0.973 | S. cerevisiae deletion strains, locus YKL160W, strain elf1, stronger effect = lower value 1 | S. cerevisiae deletion strains, locus YKL190W, strain CNB1, stronger effect = lower value 0.991 | S. cerevisiae deletion strains, locus YKR001C, strain vps1, stronger effect = lower value 0.985 | S. cerevisiae deletion strains, locus YKR026C, strain gcn3, stronger effect = lower value 0.999 | S. cerevisiae deletion strains, locus YKR091W, strain srl3, stronger effect = lower value 1.01 | S. cerevisiae deletion strains, locus YLL001W, strain dnm1, stronger effect = lower value 1.02 | S. cerevisiae deletion strains, locus YLL026W, stronger effect = lower value 1.01 | S. cerevisiae deletion strains, locus YLL041C, strain sdh2, stronger effect = lower value 1.01 | S. cerevisiae deletion strains, locus YLR027C, strain aat2, stronger effect = lower value 1 | S. cerevisiae deletion strains, locus YLR039C, strain RIC1, stronger effect = lower value 0.961 | S. cerevisiae deletion strains, locus YLR058C, strain SHM2, stronger effect = lower value 0.991 | S. cerevisiae deletion strains, locus YLR102C, strain apc9, stronger effect = lower value 0.985 | S. cerevisiae deletion strains, locus YLR113W, strain HOG1, stronger effect = lower value 0.915 | S. cerevisiae deletion strains, locus YLR221C, strain rsa3, stronger effect = lower value 0.952 | S. cerevisiae deletion strains, locus YLR258W, strain gsy2, stronger effect = lower value 1.01 | S. cerevisiae deletion strains, locus YLR262C, strain YPT6 (second series), stronger effect = lower value 0.984 | S. cerevisiae deletion strains, locus YLR262C, strain YPT6, stronger effect = lower value 0.933 | S. cerevisiae deletion strains, locus YLR268W, strain sec22, stronger effect = lower value 0.951 | S. cerevisiae deletion strains, locus YLR320W, strain mms22, stronger effect = lower value 0.999 | S. cerevisiae deletion strains, locus YLR330W, strain CHS5, stronger effect = lower value 0.986 | S. cerevisiae deletion strains, locus YLR342W, strain FKS1 (second series), stronger effect = lower value 1.01 | S. cerevisiae deletion strains, locus YLR342W, strain FKS1, stronger effect = lower value 1.02 | S. cerevisiae deletion strains, locus YLR357W, strain rsc2, stronger effect = lower value 1.02 | S. cerevisiae deletion strains, locus YLR370C, strain arc18, stronger effect = lower value 1.02 | S. cerevisiae deletion strains, locus YLR371W, strain rom2, stronger effect = lower value 0.974 | S. cerevisiae deletion strains, locus YLR384C, strain iki3, stronger effect = lower value 1.02 | S. cerevisiae deletion strains, locus YLR418C, strain cdc73, stronger effect = lower value 1.01 | S. cerevisiae deletion strains, locus YML016C, strain PPZ1, stronger effect = lower value 0.996 | S. cerevisiae deletion strains, locus YML032C, strain rad52, stronger effect = lower value 0.983 | S. cerevisiae deletion strains, locus YML120C, strain ndi1, stronger effect = lower value 1.03 | S. cerevisiae deletion strains, locus YML124C, strain tub3, stronger effect = lower value 0.979 | S. cerevisiae deletion strains, locus YMR058W, strain fet3, stronger effect = lower value 1.02 | S. cerevisiae deletion strains, locus YMR078C, strain ctf18, stronger effect = lower value 0.969 | S. cerevisiae deletion strains, locus YMR125W, strain sto1, stronger effect = lower value 1.02 | S. cerevisiae deletion strains, locus YMR129W, stronger effect = lower value 1.01 | S. cerevisiae deletion strains, locus YMR205C, strain PFK2, stronger effect = lower value 1.01 | S. cerevisiae deletion strains, locus YMR223W, strain ubp8, stronger effect = lower value 1.01 | S. cerevisiae deletion strains, locus YMR231W, strain pep5, stronger effect = lower value 1 | S. cerevisiae deletion strains, locus YMR263W, strain SAP30, stronger effect = lower value 0.999 | S. cerevisiae deletion strains, locus YMR307W, strain GAS1, stronger effect = lower value 1.01 and 1 | S. cerevisiae deletion strains, locus YNL067W, strain RPL9B, stronger effect = lower value 0.992 | S. cerevisiae deletion strains, locus YNL071W, strain lat1, stronger effect = lower value 1.01 | S. cerevisiae deletion strains, locus YNL128W, strain TEP1, stronger effect = lower value 0.965 and 0.986 | S. cerevisiae deletion strains, locus YNL175C, strain NOP13, stronger effect = lower value 1.01 | S. cerevisiae deletion strains, locus YNL183C, strain NPR1, stronger effect = lower value 0.912 | S. cerevisiae deletion strains, locus YNL197C, strain WHI3, stronger effect = lower value 1.01 | S. cerevisiae deletion strains, locus YNL209W, strain ssb2, stronger effect = lower value 1.02 | S. cerevisiae deletion strains, locus YNL224C, strain SQS1, stronger effect = lower value 0.995 | S. cerevisiae deletion strains, locus YNL233W, strain BNI4, stronger effect = lower value 1 | S. cerevisiae deletion strains, locus YNL248C, strain rpa49, stronger effect = lower value 1 | S. cerevisiae deletion strains, locus YNL250W, strain rad50, stronger effect = lower value 0.998 | S. cerevisiae deletion strains, locus YNL271C, strain bni1, stronger effect = lower value 0.991 | S. cerevisiae deletion strains, locus YNL298W, strain CLA4, stronger effect = lower value 0.981 | S. cerevisiae deletion strains, locus YNL307C, strain MCK1, stronger effect = lower value 0.978 | S. cerevisiae deletion strains, locus YNL322C, strain KRE1 (second series), stronger effect = lower value 0.99 | S. cerevisiae deletion strains, locus YNL322C, strain KRE1, stronger effect = lower value 0.992 | S. cerevisiae deletion strains, locus YNR049C, strain mso1, stronger effect = lower value 1.01 | S. cerevisiae deletion strains, locus YNR052C, strain pop2, stronger effect = lower value 0.98 | S. cerevisiae deletion strains, locus YOL006C, strain TOP1, stronger effect = lower value 1.07 | S. cerevisiae deletion strains, locus YOL012C, strain htz1 1.12 | S. cerevisiae deletion strains, locus YOL147C, strain pex11, stronger effect = lower value 0.981 | S. cerevisiae deletion strains, locus YOR001W, strain rrp6, stronger effect = lower value 1.02 | S. cerevisiae deletion strains, locus YOR061W, strain CKA2, stronger effect = lower value 1 | S. cerevisiae deletion strains, locus YOR069W, strain VPS5, stronger effect = lower value 0.985 | S. cerevisiae deletion strains, locus YOR070C, strain gyp1, stronger effect = lower value 1.01 | S. cerevisiae deletion strains, locus YOR080W, strain dia2, stronger effect = lower value 1.02 | S. cerevisiae deletion strains, locus YOR083W, strain WHI5 (second series), stronger effect = lower value 1.01 | S. cerevisiae deletion strains, locus YOR083W, strain WHI5, stronger effect = lower value 0.998 | S. cerevisiae deletion strains, locus YOR106W, strain vam3, stronger effect = lower value 1.04 | S. cerevisiae deletion strains, locus YOR136W, strain idh2, stronger effect = lower value 0.998 | S. cerevisiae deletion strains, locus YOR144C, strain elg1, stronger effect = lower value 0.992 | S. cerevisiae deletion strains, locus YOR184W, strain ser1, stronger effect = lower value 1 | S. cerevisiae deletion strains, locus YOR231W, strain MKK1, stronger effect = lower value 0.983 | S. cerevisiae deletion strains, locus YOR265W, strain rbl2, stronger effect = lower value 1.01 | S. cerevisiae deletion strains, locus YOR270C, strain vph1, stronger effect = lower value 1.04 | S. cerevisiae deletion strains, locus YOR290C, strain snf2, stronger effect = lower value 0.998 | S. cerevisiae deletion strains, locus YOR316C, strain cot1, stronger effect = lower value 0.979 | S. cerevisiae deletion strains, locus YPL051W, strain arl3, stronger effect = lower value 0.999 | S. cerevisiae deletion strains, locus YPL055C, strain LGE1, stronger effect = lower value 1.01 | S. cerevisiae deletion strains, locus YPL078C, strain atp4, stronger effect = lower value 1.04 | S. cerevisiae deletion strains, locus YPL106C, strain sse1, stronger effect = lower value 1.06 | S. cerevisiae deletion strains, locus YPL240C, strain hsp82, stronger effect = lower value 1 | S. cerevisiae deletion strains, locus YPL241C, strain CIN2, stronger effect = lower value 0.994 and 1 | S. cerevisiae deletion strains, locus YPL256C, strain CLN2, stronger effect = lower value 0.945 | S. cerevisiae deletion strains, locus YPR119W, strain clb2, stronger effect = lower value 0.986 | S. cerevisiae deletion strains, locus YPR141C, strain kar3, stronger effect = lower value 0.979 | S. cerevisiae deletion strains, locus YPR163C, strain tif3, stronger effect = lower value 0.979 | S. cerevisiae deletion strains, locus YPR167C, strain met16, stronger effect = lower value 0.987 | S. cerevisiae deletion strains, strain wtn01, stronger effect = lower value 0.969 | S. cerevisiae strains, strain wild type, stronger effect = lower value 1
